Bioassay records as filed in PubChem.
Rows were chosen to be rich in hits. Some 2% of all compounds tested hit in one or more screens of this group.
MBNL1 CUG block = MBNL1-poly(CUG) RNA binding inhibition. Q9NR56. Potency, µM (titrated, usually from 57.5 µM), inactives show at the highest dose activity change, negative = inhibition, usual class: inhibitors. TR-FRET MBNL1-His/biotin-(CUG)12 binding, 665/545 ratio. 280,000 tested, 0.036% active. AID 2675; active = well fitted inhibition curve with a large enough effect in the signal ratio, with a control signal flat, not every such curve was filed as active; inconclusive = small, poorly fitted or top-dose-only effect, or effect the other way, or a change in a side signal; inactive = no such curve, though single readings can be large or run the other way; the % refers to the signal ratio; also: % is scaled to controls: 0 for no effect and ±100 for the full control effect
Target sequence (Q9NR56 whole entry, looked up): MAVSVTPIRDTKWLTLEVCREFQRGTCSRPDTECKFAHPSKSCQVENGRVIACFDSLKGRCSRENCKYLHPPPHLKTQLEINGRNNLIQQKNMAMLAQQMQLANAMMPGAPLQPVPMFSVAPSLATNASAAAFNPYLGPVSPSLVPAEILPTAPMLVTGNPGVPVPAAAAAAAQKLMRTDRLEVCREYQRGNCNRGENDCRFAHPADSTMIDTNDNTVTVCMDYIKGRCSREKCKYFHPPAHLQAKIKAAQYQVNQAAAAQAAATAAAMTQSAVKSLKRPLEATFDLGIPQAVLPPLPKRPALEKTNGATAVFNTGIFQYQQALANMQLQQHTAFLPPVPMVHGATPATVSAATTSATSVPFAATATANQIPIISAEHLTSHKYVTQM
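TR-FRET between His-tagged MBNL1 and biotin-(CUG)12 RNA, detected with Tb anti-His antibody (0.055 ng/ul) and streptavidin-XL665 (5 nM), 60 min at room temperature. Compounds titrated 92 nM to 58 uM; 665/545 nm ratio normalized to buffer and complex controls.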
FUS yeast rescue = rescues growth of FUS-expressing yeast; S. cerevisiae FUS-expressing, growth rescue, OD600, 24 h; Potency, µM (titrated, usually from 76.6 µM), usual class: activators; 390,000 tested, 0.24% active; AID 1347120;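 also: plate controls were DMSO vehicle for no effect and reference control for full effect; nearly all actives have a fitted effect of over 55% in size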
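S. cerevisiae expressing FUS from galactose induction served as the toxicity model. Growth after 24hr at 30C, read as absorbance at 600 nm, indicates suppression of toxicity; compounds dosed at several concentrations.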
aSyn yeast inh = inhibitors of alpha-synuclein toxicity in yeast; 370,000 tested, 0.14% active; Potency, µM (titrated, usually from 46.1 µM), for the others: at the top dose growth rescue (activation), hits mostly activators; Yeast expressing alpha-synuclein, growth rescue, BacTiter-Glo, 24 h; also: % of control where 0% means no effect; nearly all actives have a fitted effect of over 65% in size
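Rescue of yeast growth: cells expressing toxic alpha-synuclein, induced in galactose at OD600 0.02, incubated with compound 24 h at 30 C. ATP luminescence quantified growth; inhibitors of toxicity appear as activators.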
TDP-43 yeast inh = TDP-43 toxicity inhibition in yeast. TDP-43 expressing yeast growth rescue, BacTiter-Glo, 24 h. Potency, µM (top dose mostly 46.1 µM), without a hit: at the highest dose growth rescue (activation), most hits filed as activators. 410,000 tested, 1.8% active. AID 652104; also: % of control where 0% means no effect; nearly all actives have a fitted effect of over 50% in size
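Readout is BacTiter-Glo luminescence of cell growth, so inhibitors register as activators. TDP-43-expressing yeast at OD600=0.02 in galactose medium, after raffinose pregrowth to mid-log, were incubated with compound for 24 hr at 30 deg C.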
Glioma ERSR ind = induces the endoplasmic reticulum stress response in human glioma cells; U87-MG GRP78 promoter luciferase reporter, 16 h; Potency, µM, inactives show at the top dose activation, actives largely listed as activators; 420,000 tested, 0.02% active; AID 602332; also: series mostly up to about 76 µM; % of control where 0% means no effect; nearly all actives have a fitted effect of over 35% in size
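Stably transfected U87-MG glioma cells carrying a GRP78-based luciferase sensor; 16 h compound incubation. Luminescence end-point read 10 min after Bright-Glo addition at room temperature.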
Abeta rescue = compounds reversing amyloid beta toxicity in yeast. Potency, µM (doses to about 46.1 µM), most hits filed as activators. 410,000 tested, 0.063% active. yeast expressing A-beta42, growth rescue, OD600, 48 h; response scale: 0% DMSO, 100% iron-clioquinol control. AID 1347071; also: nearly all actives have a fitted effect of over 55% in size
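Yeast growth medium received pinned compounds, then yeast cells expressing toxic A-beta were added; plates incubated at 30 C for 48 hr. Growth read as absorbance at 600 nm, normalized to DMSO and equimolar FeCl3 plus clioquinol controls.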
The depositor's hits bear a star; i = inactive; u = inconclusive; x = no result shown. Unless noted, calls follow the shape of the dose curve; as a rule, active = well fitted curve in the direction sought with a large enough effect; inconclusive = small, poorly fitted or top-dose-only effect, or another doubt; inactive = no such curve, though single readings can be large; an effect the other way counts as inactive or inconclusive. Potency is read from the fitted curve at half-maximal effect.

SMILES	MBNL1 CUG block	FUS yeast rescue	aSyn yeast inh	TDP-43 yeast inh	Glioma ERSR ind	Abeta rescue
CCC1(C2CCN(C(=O)c3ccccc3Cl)CC2)NC(=O)N(CCc2scnc2C)C1=O (configuration not stated)	x	x	x	x	-2%	x
CCOCCc1nnc(NC(=O)C(=O)c2cc(C)n(-c3cccc(C)c3)c2C)s1	x	u	x	35µM*	1%	i
O=C(c1ccc(-c2ccc([N+](=O)[O-])cc2)o1)N1CCCC(C(F)(F)F)C1 (configuration not stated)	x	u	-9%	35µM*	2%	i
CC(C)(C)C1=NN=C2c3ccccc3C(=O)C21 (configuration not stated)	u	i	-15%	16µM*	1%	i
COc1cccc(N2CCN(C(=O)C3CCN(S(=O)(=O)c4ccc5c(c4)CC(C)N5C(C)=O)CC3)CC2)c1 (configuration not stated)	-5%	14µM*	7%	19%	-1%	x
CC1(C)Cc2c(C#N)c(N3CCN(C(=O)c4ccccc4Cl)CC3)nc(-c3ccco3)c2CS1	34%	11µM*	6%	22%	-1%	i
COC(=O)[C@@H]1CCCN1Cc1ccc2c(c1)CN(Cc1cccc(Cl)c1)CCO2	x	x	x	x	-3%	x
O=C(Nc1ccc(Cl)cc1)N1CCN(Cc2nc3ccccc3c(=O)[nH]2)CC1	x	i	x	x	x	x
CSc1ccccc1C(=O)NC1CCCN(c2ccc(C(F)(F)F)cn2)C1 (configuration not stated)	3%	i	-1%	u	4%	22µM*
COc1ccc(C(=O)NCC2Cc3cccc(-c4ccc(S(C)(=O)=O)cc4)c3O2)c(OC)n1 (configuration not stated)	x	x	x	x	-3%	x
Oc1ccccc1-c1cc(-c2cccc(F)c2)n[nH]1	1%	i	2%	3.2µM*	-1%	i
O=C(Cn1c(-c2cccs2)cc2cc(Cl)ccc21)NCc1ccccc1	x	i	x	3%	-2%	i
CC(OC(=O)Cc1cccc(C(F)(F)F)c1)C(=O)Nc1ccc(Cl)cn1 (configuration not stated)	0%	i	2%	u	-3%	5µM*
CC[C@H](C)[C@H](NC(=O)[C@H](CCCNC(=N)N)NC(=O)[C@@H](NC(=O)[C@H](CCCNC(=N)N)NC(=O)[C@H](CCCCN)NC(=O)[C@H](CCCNC(=N)N)NC(=O)[C@@H](NC(=O)[C@H](CC(N)=O)NC(=O)[C@@H](N)CS)[C@@H](C)O)[C@@H](C)CC)C(=O)N[C@@H](CCC(N)=O)C(=O)N[C@@H](CCCNC(=N)N)C(=O)NCC(=O)N1CCC[C@H]1C(=O)NCC(=O)N[C@@H](CCCNC(=N)N)C(=O)N[C@@H](C)C(=O)N[C@@H](Cc1ccccc1)C(=O)N[C@H](C(=O)N[C@H](C(=O)N[C@H](C(=O)NCC(=O)N[C@@H](CCCCN)C(=O)O)[C@@H](C)CC)[C@@H](C)O)C(C)C	x	x	x	x	-2%	x
CCc1ccc(C(C)NC(=S)NC2CCCCC2)cc1 (configuration not stated)	-12%	i	-16%	u	-6%	10µM*
COc1ccc2c(C)cc(SCC(=O)NC3CCCC3)nc2c1	x	i	11µM*	19%	-1%	i
CC(=O)Nc1ccc(Nc2ncnc3sc4c(c23)CCCC4)cc1	x	i	6%	u	5%	i
O=C(CCc1nc2ccccc2[nH]1)N1CCN(C(=O)c2ccco2)CC1	21%	i	-6%	0%	-5%	i
Cc1ccc(-n2ncc3c(NC4CCCCC4)ncnc32)cc1	x	i	x	23%	-1%	i
O=C(NCc1ccccc1)C1Nc2ccc(OC(F)(F)F)cc2C2C=CCC12 (configuration not stated)	x	i	1%	22µM*	-3%	u
O=C(NCc1ccc(F)cc1)c1ccc(CSCc2cccc(Cl)c2)o1	x	u	x	22µM*	-4%	i
CCN(CC(=O)Nc1ccc(NC(C)=O)cc1)C(=O)/C=C/c1cn(-c2ccccc2)nc1-c1ccc(F)cc1	x	i	1%	8%	-2%	i
O=C(Oc1ccc(Cl)c2cccnc12)c1cccnc1	10%	i	28%	11µM*	-3%	i
COc1ccc(/C=C/C(=O)N2CCc3c(cnc(C)c3CNS(=O)(=O)c3cccs3)C2)cc1	x	x	x	x	1%	x
